Data from PubChem BioAssay (NCI).
Compounds without any hit were thinned out: in the full panel of roughly 79,000, 15% have a hit. A number with no mark means an inactive call. Calls of active or inactive are those of the source. No stated cut-off is given here; in the data, active means growth inhibition above about 70%; inactive means the rest.

What was measured:
[1] = NCI Yeast Anticancer Drug Screen. Data for the rad50 strain (AID 155);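 further: 0% = growth of vehicle-only cultures of the same strain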; conditions: S. cerevisiae rad50 strain growth inhibition; at 50.0 µM; hits give high values
In short: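 Compounds were tested on a yeast strain with an engineered DNA damage repair alteration; the reported value is growth inhibition normalised to vehicle treatment.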

[2] = NCI Yeast Anticancer Drug Screen. Data for the mec2-1 strain (AID 157); conditions: S. cerevisiae mec2-1 strain, at 50.0 µM, hits give high values
In short: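 Yeast mec2-1 mutant treated with compound. Readout: growth inhibition vs vehicle controls.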

[3] = NCI Yeast Anticancer Drug Screen. Data for the sgs1 mgt1 strain (AID 161);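 further: 0% = growth of cultures given vehicle only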; conditions: S. cerevisiae sgs1 mgt1 strain, at 50.0 µM, hits give high values
In short: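 Mutant yeast exposed to compound; growth scored against vehicle-only wells.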

[4] = NCI Yeast Anticancer Drug Screen. Data for the cln2 rad14 strain (AID 165);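 further: 0% = growth equal to vehicle treated cultures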; conditions: S. cerevisiae cln2 rad14 strain, at 50.0 µM, hits give high values
In short: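 cln2 rad14 yeast strain; compound exposure; growth inhibition read vs vehicle controls.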

[5] = NCI Yeast Anticancer Drug Screen. Data for the bub3 strain (AID 167); conditions: S. cerevisiae bub3 mutant strain, at 50.0 µM, hits give high values
In short: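 Growth of a checkpoint-deficient yeast mutant is measured after compound exposure. Values represent inhibition relative to vehicle.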

[6] = NCI Yeast Anticancer Drug Screen. Data for the mlh1 rad18 strain (AID 175); conditions: S. cerevisiae mlh1 rad18 strain growth inhibition; at 50.0 µM; hits give high values
In short: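 Yeast w/ defined DNA-repair lesions; compound exposure; growth vs vehicle controls → % inhibition.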

SMILES	growth inhibition [1]	growth inhibition [2]	growth inhibition [3]	growth inhibition [4]	growth inhibition [5]	growth inhibition [6]
C/C=C/C1OC(OC)(OC)C1(OC)OC (centres undefined)	38.8%	9.85%	18.9%	3.25%	11.3%	–
CCCCCC(=O)Oc1ccccc1OC	-8.1%	-5.55%	1.15%	-29.4%	-7.85%	–
CCCc1ccc(N)cc1	3.25%	-38.4%	-9.1%	-18.1%	-24.4%	–
N#Cc1c(N)nc(Nc2cccc3ccccc23)c(C#N)c1C#N	37.7%	29.7%	29.1%	39.9%	29.4%	–
CCCCN(CCCC)C(=O)/C=C\C(=O)O	-6.6%	1%	-0.2%	28.1%	-1.2%	–
C(=N\NC1=NCCCCN1)/c1ccc2ccccc2c1	14.1%	-1.75%	-32%	-34.6%	-2.35%	–
O=NN1C2CCCCC2C2CCCCC21 (centres undefined)	-9%	20.5%	-14.7%	-5.25%	26.2%	–
CNc1ccn(C2OC(CO)C(O)C2O)c(=O)n1 (centres undefined)	-9.5%	-7.5%	-2.05%	11.9%	10.1%	–
CCCOC(=O)CC(=O)OCC	6%	17.2%	-4.95%	-11.8%	-7.15%	–
CC(C)(C)OC(=O)CC1(O)CCCCC1	4.15%	-5.9%	-6.05%	4.75%	4%	–
CCOC(=O)C1=C(C)NC(C)=C(C(=O)OCC)C1	14.9%	-5.8%	-1.5%	-41.1%	31.1%	–
COC(=O)C1CCC(=O)N1C(c1ccc(OC)cc1)c1ccc(OC)cc1 (centres undefined)	-26.6%	25.6%	13.4%	12.6%	8.3%	–
CSc1nc2c(nnn2C2OCC(O)C(O)C2O)c(=O)[nH]1 (centres undefined)	-10.7%	-0.5%	-11.9%	-4.3%	-6.1%	–
C[N+](C)(C)CCOC(=O)C(c1ccccc1)C1(O)CCCC1 (centres undefined)	33.6%	-16.1%	12.7%	-24.4%	-1.7%	–
COC(=O)c1cc(C(=O)OC)c(C/C(=N/NC(N)=S)C(=O)Nc2ccc(Cl)c(Cl)c2)nc1C/C(=N/NC(N)=S)C(=O)Nc1ccc(Cl)c(Cl)c1	28.4%	14.9%	7.1%	34.2%	32.7%	–
O=C([O-])c1ccc2c(c1)-c1nc-2nc2[n-]c(nc3nc(nc4[n-]c(n1)c1ccc(C(=O)[O-])cc41)-c1ccc(C(=O)[O-])cc1-3)c1ccc(C(=O)[O-])cc21.[Gd+3].[K+]	-12.8%	-11.1%	-11.8%	23.6%	18%	–
Cc1cc(Cl)c2c(C)ccc(C)c2n1	-4.25%	-31.9%	9.85%	5.7%	4%	–
O=C(Cl)CCc1ccnc2ccccc12	0.5%	3.25%	4.2%	-8.45%	2.4%	–
ClCC1CCN(Cc2ccccc2)CC1	-4.5%	13.9%	6.7%	-17.4%	-10.5%	–
Cc1cc(Cl)c2c(c1)C(=O)C(C)C2.[Cu+2] (centres undefined)	-13.1%	-10.2%	-18.8%	-26.4%	-6.65%	–
CC(=O)OCC1OC(n2c(-c3ccc(Cl)cc3)cc(-c3ccccc3)c(C#N)c2=S)C(OC(C)=O)C(OC(C)=O)C1OC(C)=O (centres undefined)	20.6%	-9.25%	6.5%	2.8%	17.8%	–
CCCCc1nc(C)oc1C(C)C	-31.2%	-15.8%	-8.05%	-5.45%	-23.9%	–
Cc1ccc(Cl)cc1NC(=O)Oc1ccc(Cl)cc1C	23.2%	9.1%	-7.8%	8.8%	15.7%	–
CC(Cl)C(O)C#N (centres undefined)	-25.1%	-3.35%	-10.8%	-8.2%	1.6%	–

SMILES	growth inhibition [1]	growth inhibition [2]	growth inhibition [3]	growth inhibition [4]	growth inhibition [5]	growth inhibition [6]
O=C(/C=C/c1ccc([N+](=O)[O-])cc1)NN=C(c1ccccc1)c1ccccc1	-20.4%	-16.4%	-12.3%	-7.1%	-9.5%	–
Cc1ccc(NC(=O)N2CC2C)cc1NC(=O)N1CC1C (centres undefined)	2.4%	5.55%	-7.05%	17.3%	6.9%	-9.45%
CCCOC(=O)c1c(Cl)c(Cl)c(Cl)c(Cl)c1C(=O)OCCC	12.8%	-20.8%	4.8%	-3.05%	-15.2%	–
CCCCCCCC(=O)CC(C)C	12.1%	-11.7%	0.6%	-2.5%	-21.4%	–
CC(=O)n1[nH]c(=O)n(-c2ccc(Cl)cc2)c1=O	-36.5%	-37.2%	-30.1%	2.1%	-22.2%	–
CC1(C)C2CCC1(C)C(OC(=O)C1OC(O)C(O)C(O)C1O)C2 (centres undefined)	-1.3%	24.9%	12.8%	-2.75%	27.6%	–
Nc1ncnc2c(C3OC(CO)C(O)C3O)nsc12 (centres undefined)	-6.8%	-23.6%	-37.1%	-15.2%	-32.1%	–
O=C(Nc1cccc([N+](=O)[O-])c1)OCC#CCOC(=O)Nc1cccc([N+](=O)[O-])c1	3.8%	7.5%	13.7%	11.8%	9.95%	–
Cc1cc(Cl)nc(Nc2ccccc2)n1	13.1%	-2.5%	3.8%	-1.8%	9.25%	–
CCN(CC)[Si](C)(C)C	-24.1%	-0.2%	-9.25%	-6.65%	-21.8%	–
CCCCCCCCCCCCCCCCCCNC(=O)NCc1ccncc1	-13.3%	1.8%	-11.3%	-4.3%	-0.35%	–
C/C=C/C(=O)OC1CCCC1	30.9%	11.7%	23.6%	18.9%	10%	–
F[B-](F)(F)[NH2+]c1ccc(-c2ccc([NH2+][B-](F)(F)F)c(Cl)c2)cc1Cl	35.1%	8.15%	42.3%	38%	19.9%	–
CCCOC(=O)C(O)c1ccc(C)cc1 (centres undefined)	-1.5%	-11.8%	12.9%	-3.75%	5.7%	–
O=C1Nc2cccc3cc(NCC(O)CCl)cc1c23 (centres undefined)	31.3%	8.5%	11.4%	17.9%	3.05%	–
Cc1cccc(Cl)c1N	-5.55%	-7.95%	6.9%	3.15%	-2.4%	-3.15%
Cc1ccc(N2C(=O)CNC2=O)cc1	-10.3%	-5%	-7.8%	-27.2%	1.2%	-6.45%
Cc1ccccc1-n1c(SCC(=O)NC(=O)Nc2cccc(Cl)c2)nc2c(Br)cc(Br)cc2c1=O	-22.9%	-5.5%	0.1%	-16.1%	-12.6%	-2.75%
CCC(Cc1ccco1)C(=O)NC(N)=O (centres undefined)	-10.2%	4.4%	-9.8%	-9.1%	0.65%	11.3%
O=C(O)CCCc1ccc2c(c1)-c1ccccc1S2=O (centres undefined)	0.65%	3.8%	1.25%	-3.6%	-4%	13.1%
CC(C)NC(=O)C1CC2C=CC1C2 (centres undefined)	7.7%	1.3%	1.75%	3.25%	-9.85%	14.8%
CC(C)(C)OC(=O)c1ccc(NCc2cc(O)ccc2O)cc1	87.4% (active)	89% (active)	90.8% (active)	90.3% (active)	88.5% (active)	87.1% (active)
[CH3][Ge]([CH3])([CH3])/[C](=[C](\c1ccccc1)[Ge]([CH3])([CH3])[CH3])c1ccccc1	39.6%	-3.5%	10%	9.6%	-1.5%	9.65%
